Only some compounds are listed: those with a hit (about 5.3% of all), similar ones and a draw of the others.
CtBP-E1A blk = inhibitors of CtBP/E1A interaction | activity change, % (concentration not given with the values) | AlphaScreen GST-E1A/His-CtBP binding, 1536-well; hits give low values | 340,000 compounds, 0.49% hits | AID 651724; in the data active means activity change below about -65%; inconclusive means mostly about -30% to -63%; further: on the % scale 0 is the no-effect control and ±100 the full control effect
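GST-E1A and His-tagged CtBP (125 nM each as 5X stock) were preincubated with pin-transferred compound for 2 h at 37 °C in the dark, then glutathione donor and nickel acceptor beads were added for 1 h before AlphaScreen reading.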
JMJD2A Tudor = inhibitors of human JMJD2A Tudor domain; O75164; AlphaScreen JMJD2A-Tudor / H3K4me3 peptide binding; Potency, µM (highest dose often 114 µM), for the others: at the top dose activity change, negative = inhibition, usual class: inhibitors; 390,000 compounds, 4.4% hits; AID 504339; further: potency means the concentration at half of the fitted maximal effect; on the % scale 0 is the no-effect control and ±100 the full control effect; nearly all actives have a fitted effect of over 50% in size
Six1-Eya2 inh = blocks human Six1 binding to Eya2 | Q15475+O00167 | AlphaScreen GST-Six1/His-Eya2 binding, biochemical; hits give low values | activity change, % (no concentration beside the values) | 360,000 compounds, 0.56% hits; in the data active means activity change below about -65%; inconclusive means mostly about -30% to -63%; further: on the % scale 0 is the no-effect control and ±100 the full control effect
Target sequence (O00167 whole entry, looked up): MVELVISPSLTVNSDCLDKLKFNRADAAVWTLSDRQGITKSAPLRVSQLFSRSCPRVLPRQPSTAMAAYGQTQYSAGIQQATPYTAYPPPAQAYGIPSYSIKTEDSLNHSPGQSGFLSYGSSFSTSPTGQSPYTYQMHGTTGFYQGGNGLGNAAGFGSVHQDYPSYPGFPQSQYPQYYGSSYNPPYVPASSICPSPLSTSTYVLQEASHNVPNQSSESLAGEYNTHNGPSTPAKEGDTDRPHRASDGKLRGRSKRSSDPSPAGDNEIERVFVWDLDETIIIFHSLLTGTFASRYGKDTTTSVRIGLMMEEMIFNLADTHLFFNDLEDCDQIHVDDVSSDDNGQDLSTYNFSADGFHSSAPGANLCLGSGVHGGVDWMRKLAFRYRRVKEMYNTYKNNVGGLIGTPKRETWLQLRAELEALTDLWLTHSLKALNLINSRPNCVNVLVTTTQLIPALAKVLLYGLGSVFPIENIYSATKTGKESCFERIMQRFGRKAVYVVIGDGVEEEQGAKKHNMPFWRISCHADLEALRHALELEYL
Target sequence (Q15475 whole entry, looked up): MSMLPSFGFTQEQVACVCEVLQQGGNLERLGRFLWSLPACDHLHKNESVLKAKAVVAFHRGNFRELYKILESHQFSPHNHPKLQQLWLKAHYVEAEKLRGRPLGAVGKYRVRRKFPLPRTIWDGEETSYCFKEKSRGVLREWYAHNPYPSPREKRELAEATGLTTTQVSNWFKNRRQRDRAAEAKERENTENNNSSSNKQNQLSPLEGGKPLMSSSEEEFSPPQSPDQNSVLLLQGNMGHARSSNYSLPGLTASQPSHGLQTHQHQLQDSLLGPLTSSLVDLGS
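Compounds are tested against tagged Six1 and Eya2 proteins bridged by glutathione donor and nickel acceptor beads; after a one-hour incubation at 37 °C without light, AlphaScreen emission is recorded.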
BAZ2B block = inhibitors of human BAZ2B bromodomain. AlphaScreen BAZ2B-H3K14Ac peptide displacement. 360,000 compounds, 4.4% hits. Potency, µM (top dose mostly 114 µM), inactives show at the highest dose activity change, negative = inhibition, most hits filed as inhibitors; further: potency means the concentration at half of the fitted maximal effect; on the % scale 0 is the no-effect control and ±100 the full control effect; nearly all actives have a fitted effect of over 60% in size
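Compounds, titrated to a top concentration of 110 uM, were incubated 30 min at room temperature with preformed BAZ2B/acetyl-K14 H3 peptide complex (50 nM each). Proximity signal was measured by AlphaScreen after 20 min with beads.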
TDP1 inh = blocks human tyrosyl-DNA phosphodiesterase 1 | Q9NUW8 | recombinant TDP1, AlphaScreen DNA substrate cleavage | Potency, µM (top dose mostly 130 µM), inactives show at the highest dose activity change, negative = inhibition, hits mostly inhibitors | 350,000 compounds, 0.28% hits | AID 485290; further: potency means the concentration at half of the fitted maximal effect; on the % scale 0 is the no-effect control and ±100 the full control effect; nearly all actives have a fitted effect of over 40% in size
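Enzyme-compound mixtures sat 15 min at room temperature, followed by a 5 min reaction with 15 nM final substrate and 10 min with AlphaScreen beads. Recombinant human Tdp1 was used at 1 nM final.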
HP1b chromo inh = HP1-beta chromodomain-methylated histone interaction inhibition. AlphaScreen HP1-beta / biotin-H3K9me3 peptide binding. Potency, µM (titrated, usually from 114 µM), for inactives: top-dose activity change, negative = inhibition, actives largely listed as inhibitors. AID 540317. P83916. 390,000 compounds, 0.56% hits; further: potency means the concentration at half of the fitted maximal effect; nearly all actives have a fitted effect of over 70% in size
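AlphaScreen: HP1-beta (50 nM) preformed 30 min with biotin-H3(1-18)K9me3 peptide (50 nM) in PBS pH 7.4, 0.01% Tween-20. Compound added for 30 min at RT, then streptavidin donor/nickel chelate acceptor beads (10 ug/mL) for 30 min.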
* hit, by the source's call; u = inconclusive; x = no result shown; ! = not active in a repeat; [ ] = remark or other dose. Unless noted, the call rests on the fitted dose curve; in most records, active means well fitted inhibition curve with a large enough effect; inconclusive means small, poorly fitted or top-dose-only effect; inactive means no such curve, though single readings can be large or run the other way.

SMILES	CtBP-E1A blk	JMJD2A Tudor	Six1-Eya2 inh	BAZ2B block	TDP1 inh	HP1b chromo inh
COc1ccc2c(c1)c1c(c(=O)n(-c3ccccc3)c(=O)n1CC(=O)NCCC1=CCCCC1)n2C	x	-5.5%	x	-2.9%	0.0%	20.4%
Cc1nn(C)c(C)c1NC(=O)CCl	-7.9	-26.4%	-0.7	35.5µM*	4.7%	17.1%
COc1ccc(-c2cc(-c3ccccc3)nc(N)n2)c(O)c1	-25.4	-23.6%	-76.6*	x	x	14.4%
Cc1ccc(S(=O)(=O)c2nnn3c2nc(NC(C)c2ccccc2)c2sccc23)cc1 (stereo unspecified)	x	-18.3%	x	-10.5%	5.1%	48.4%
CN(Cc1ccc(C(F)(F)F)cc1)C(=O)c1ccc(Oc2ccccc2)cc1	7.9	63.9%	21.4	50.1%	x	96.2%
CCCN1CCCc2cc(CN(CCCN3CCOCC3)C(=O)Nc3ccc(Cl)c(Cl)c3)ccc21	x	12.6µM*	x	11.2µM*	11.4%	u
Fc1ccc(-c2cc(-c3ccccc3)c3c(n2)-c2cc(F)ccc2OC3)cc1	x	13.8%	x	0.3%	0.6%	69.1%
O=C(CCn1ccc2cc(S(=O)(=O)N3CCCC3)ccc21)NCc1ccccc1Br	x	5.2%	x	-1.6%	-5.6%	34.9%
COCCCn1c(-c2ccco2)nc2ccccc2c1=O	-1.5	-7.9%	-4.1	3.5%	5.1%	37.3%
CCOc1ccc2[nH]c3nc(SCC(=O)NCC4CCCO4)nnc3c2c1 (stereo unspecified)	-86.1*	-23.5%	-89.9*	-2.5%	x	0.5%
Cc1cccn2c(Nc3ccccc3)c(-c3ccccn3)nc12	-22.6	12.6µM*	-22.4	17.8µM*	5.0%	8.9%
Cc1n[nH]c(=S)n1-c1cccc(Cl)c1	2.0	7.94µM*	8.0	-3.7%	-2.7%	21.7%
CCOc1cc(N2CCOCC2)c(OCC)cc1NC(=O)C(C)Oc1ccccc1 (stereo unspecified)	-29.1	35.5µM*	-26.0	x	0.8%	-16.7%[57 µM]
N#C/C(=C\c1ccc(-c2ccc(C(=O)O)cc2)o1)c1nc2ccccc2[nH]1	u	89.1µM*	-23.9	-0.9%	-0.4%[12.3 µM]	u
O=C(O)CSc1nc2ccc(NC(=O)COc3ccc(Cl)cc3)cc2s1	x	u	x	70.8µM*	u	28.9%
CCCOC(=O)c1c(-c2ccccc2)c(-c2ccccc2)nn(C)c1=O	x	-23.0%	x	-4.9%	7.0%	16.2%
COc1ccc(S(=O)(=O)NC(Cc2ccccc2)C(=O)O)cc1 (stereo unspecified)	x	-4.4%	7.2	-12.3%	x	52.8%
Cc1ccc2oc(-c3ccc(C)c(NC(=O)c4ccc(N5CCC(C)CC5)c([N+](=O)[O-])c4)c3)nc2c1	x	7.5%	x	-11.3%	-3.2%	14.8%
CCc1nc2ccc(C(=O)NCCc3ccc(OC)cc3OC)cc2nc1CC	x	-7.3%	x	-5.5%	-6.4%	21.5%
O=C(O)c1ccccc1NS(=O)(=O)c1ccc(NNC(=S)Nc2ccc(OC(F)F)cc2)c([N+](=O)[O-])c1	-16.4	25.1µM*	u	7.94µM*	11.0%	10µM*
N#CN1CCC(NS(=O)(=O)c2cccc(C(F)(F)F)c2)CC1	x	-7.5%	x	x	0.6%	x
CCCCCCCN(c1ccccc1)[C@@H]1C[C@H]2CCCC(=O)N3CC[C@@H](C1)[C@@H]23	-1.5	44.7µM*	-21.5	x	x	-12.8%
C/C=C/c1ccc(OCCCCN(C)Cc2ccccc2)c(OC)c1	x	17.8µM*	-5.2	50.1µM*	x	u
CS(=O)(=O)n1nc(-c2cccnc2)nc1NCc1ccccc1	-25.1	-12.0%	7.8	-16.9%	-0.6%	32.3%
CCOc1ccc(OCCCCn2ccnc2)cc1	-3.1	20µM*	0.5	50.1µM*	5.6%	u
SMILES	CtBP-E1A blk	JMJD2A Tudor	Six1-Eya2 inh	BAZ2B block	TDP1 inh	HP1b chromo inh
COc1ccccc1NC(=O)C1CCN(S(=O)(=O)c2ccc3c(c2)oc(=O)n3C)CC1	x	-17.9%	x	-1.8%	6.4%	19.9%
CCNC(=O)CC1C(=O)N(c2cccc(OC)c2)C(=O)N1Cc1ccc(OC)c(OC)c1 (stereo unspecified)	x	-10.9%	x	1.6%	3.8%	16.9%
O=C1OC(c2ccc(F)cc2)=C/C1=C\c1ccc([N+](=O)[O-])o1	x	x	x	44.7µM*	-9.8%	x
OC(CN1CCN(c2cccc(C(F)(F)F)c2)CC1)c1c[nH]c2ccccc12 (stereo unspecified)	-2.0	u	-9.1	u	8.3%	-16.7%
COc1ccc(-n2c(=O)c3sc4ccccc4c3n(CC(=O)Nc3ccccc3F)c2=O)cc1	x	-11.6%	x	-5.2%	3.8%	26.8%
c1ccc(OCCOCCN2CCOCC2)cc1	6.2	-4.1%	1.0	11.2%	1.8%	24.5%
Cc1ncc(CO)c(/C=N/NC(=O)c2cc3c(s2)CCCC3)c1O	x	56.2µM*	-88.4*	50.1µM*	8.2%	15.3%
CCn1c2ccccc2c2cc(CN3CCN(Cc4cc(OC)ccc4O)CC3)ccc21	u	1µM*	u	20µM*	7.0%	u
COc1ccccc1NC(=O)CSc1nc2n[nH]c(C)c2c(=N)n1-c1ccccc1Cl	-68.6*	-19.2%	u	-3.8%	5.2%	26.9%
COC(=O)c1c(NC(=O)c2nc(SCc3ccc(C)cc3)ncc2Cl)sc2c1CCCC2	x	-14.8%	x	-7.1%	-2.3%	27.3%
COCCCNS(=O)(=O)c1ccc(N2CCCCS2(=O)=O)cc1	x	-0.7%	x	-0.6%	-1.2%	29.9%
Cc1ccc(NC(=O)Cn2c(=O)ccc3cc(S(=O)(=O)N4CCCC4)ccc32)cc1C	x	-21.0%	x	0.8%	4.4%	16.9%[57 µM]
COc1cccc(/C=N/Nc2nc3ccccc3n3cnnc23)c1O	-92.7*	-22.0%[57.1 µM]	-86.8*	u	8.3%	34.9%
O=C(CN1C(=O)/C(=C\c2cccc(Br)c2)Oc2ccccc21)NCCCN1CCOCC1	-7.9	44.7µM*	3.2	-5.9%	-3.3%	58.2%
C#CCOCCOCCOCCNc1nc(N2CCN(C(=O)[C@H]([C@@H](C)CC)n3cc([C@@H](N)CO)nn3)CC2)nc(N2CCN(C(=O)[C@H](Cc3ccc(O)cc3)n3cc([C@@H](N)C(C)CC)nn3)CC2)n1 (stereo partly specified)	x	35.5µM*	-23.5	35.5µM*	7.7%	39.1%
O=S(=O)(c1ccccc1)N1N=C(c2cccs2)CC1c1ccc(F)cc1 (stereo unspecified)	0.4	-18.3%[11.4 µM]	-1.0	15.5%	4.0%	-3.7%
O=C(CSc1nc2ccccc2o1)N/N=C/c1ccc(O)c(O)c1	-19.9	15.8µM*	-24.5	44.7µM*	x	u
COc1ccc(N2CCN(CCCNC(=O)CCC(=O)N3CCOc4ccc(Cl)cc43)CC2)cc1	u	u	-18.0	31.6µM*	9.2%	-17.2%
Cc1cc(C)n(C(C)CC(=O)Nc2ccc(Cl)cc2C)n1 (stereo unspecified)	x	-12.7%	x	-2.2%	7.1%	4.9%
O=C(Cn1cnc2c(nc3n2CCCCC3)c1=O)Nc1ccc(F)c(Cl)c1	x	-6.6%	x	-2.6%	2.5%	36.9%
COc1ccc(/C=N/Nc2cc(C)nc(N3CCOCC3)n2)cc1	0.6	-3.7%	-1.7	-15.1%	0.0%	37.9%
N/C(=N\OS(=O)(=O)c1ccc2ccccc2c1)c1ccccn1	u	5.01µM*	u	20µM*	2.4%	42.2%
N#C/C(=C\c1ccc(O)cc1)c1nc2ccccc2o1	-17.5	-34.9%	-27.7	-29.9%	6.0%	-10.5%
COc1ccc(C(=O)CSc2nncn2C)cc1	4.3	-6.2%	2.3	3.1%	4.5%	22.8%

Screens as filed in PubChem.
